# Assay outcomes (PubChem)
# CHT inh = inhibitors of human choline transporter CHT. 0.86% of 310,000 active. B-score at 10 µM. CHT-expressing cells, membrane potential dye, choline response; active compounds read low;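 active = B-score over 3 SD under the library average, and starting fluorescence ratio not unusually high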;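 note: choline stimulus applied at its EC90 after an EC20 pre-addition; B-score computed on integrated fluorescence ratio after choline addition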
# TMEM16A inh = TMEM16A chloride channel inhibitors, primary screen, cell-based, HTS; 1.2% of 310,000 active; HEK293 TMEM16A/YFP iodide influx fluorescence, ionomycin; normalized B-score (activity score, 25-100; higher = stronger inhibition) at 10 µM; AID 588511, 2011;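 active = ratio plate-corrected score three or more library SD toward inhibition, starting fluorescence score within five deviations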;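 note: score derived from kinetic fluorescence span divided by baseline fluorescence per well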
# Kir21 inh = inhibitors of mouse Kir2.1 inward-rectifier potassium channel; HEK293-Kir2.1, FluxOR thallium flux fluorescence; active compounds read low; B-score at 10 µM; 0.85% of 310,000 active;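 active = fluorescence ratio B-score at or below minus 3 SD of library scores, with starting-brightness B-score within 2 SD, cut at about -4.2 in these data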;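 note: channel flux triggered by added potassium and thallium sulfate stimulus; B-score of peak minus minimum fluorescence over baseline after thallium stimulus; more negative B-score means stronger Kir2.1 block with less thallium influx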
# Target sequence (P35561 whole entry, looked up): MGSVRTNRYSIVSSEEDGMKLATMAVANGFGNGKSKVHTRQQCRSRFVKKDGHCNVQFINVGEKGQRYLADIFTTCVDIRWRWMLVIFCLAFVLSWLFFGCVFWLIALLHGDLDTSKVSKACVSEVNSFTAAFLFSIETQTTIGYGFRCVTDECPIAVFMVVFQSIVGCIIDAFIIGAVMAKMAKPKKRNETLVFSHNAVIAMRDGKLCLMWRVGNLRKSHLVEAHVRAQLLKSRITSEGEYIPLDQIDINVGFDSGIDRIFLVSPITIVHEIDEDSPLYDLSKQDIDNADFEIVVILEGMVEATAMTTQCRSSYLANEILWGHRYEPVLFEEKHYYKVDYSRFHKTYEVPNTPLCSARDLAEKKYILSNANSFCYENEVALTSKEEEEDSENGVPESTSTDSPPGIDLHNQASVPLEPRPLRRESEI
# GPR7 antagonist = GPR7 receptor antagonists, primary screen, cell-based, fluorescence, single concentration; 1.1% of 290,000 active; inhibition, % at 4.4 µM; GPR7-expressing cells, fluorescence antagonist assay; Neuropeptides B/W receptor type 1 (Homo sapiens), P48145; in the data active = inhibition above about 16%, passing the limit was not always enough;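 note: cells stimulated with the agonist NPW; 0% = agonist with vehicle and 100% = vehicle without agonist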
# TMEM16A act = TMEM16A chloride channel activators or potentiators, primary screen, cell-based, HTS | Anoctamin-1 (Mus musculus), Q8BHY3 | HEK293 TMEM16A/YFP-H148Q/I152L, iodide quench fluorescence; active compounds read low | B-score at 10 µM | 0.3% of 340,000 active;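 active = fluorescence-ratio B-score plate-corrected deviation score at least 3 library SD below zero, with starting fluorescence score within 5 deviations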;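 note: channel opened by trigger with iodide after compound preincubation; score built on the fluorescence ratio of max minus min over baseline; more negative score means more quench and so TMEM16A activation or potentiation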
# CHT PAM = CHT positive allosteric modulators, primary screen, cell-based, membrane potential dye, choline EC20. High affinity choline transporter 1 (Homo sapiens), Q9GZV3. 0.49% of 310,000 active. CHT-expressing cells; active compounds read high; LV-AA mutant CHT in HEK293 cells. AID 488977, 2010. B-score at 10 µM;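 active = initial fluorescence not abnormally high and integrated response B-score, plate-corrected, over 3 SD above library mean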
# CHT activ conf = CHT activators, confirmation, cell-based, membrane potential dye, duplicate | shares compounds with CHT PAM | CHT-expressing cells, membrane potential dye fluorescence (FDSS); % of choline EC20–EC90 response window; HEK293 expressing CHT LV-AA mutant; choline added at its EC20 | activation, % at 10 µM | 91% of 2,500 active | AID 504833, 2011;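 active = primary screen active, with duplicate mean activation above negative control mean plus 3 SD, cut at about 11% in these data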
# HEK293 MP dye = membrane potential response in parental HEK293 cells, counter-screen for CHT activator project, cell-based, membrane potential dye | membrane potential dye fluorescence (FDSS); measured after EC20 choline addition | ratio readout change at 10 µM, hits read low | shares compounds with CHT PAM | AID 623908, 2012 | 62% of 2,500 active;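 active = duplicate-averaged ratio beyond 3 SD from buffer wells, up or down, though filed actives are nearly all decreases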
# * hit, by the source's call; i = inactive; x = no result shown. In the library only some 3.7% were active in any assay of this set; here they are far more common.
SMILES,CHT inh,TMEM16A inh,Kir21 inh,GPR7 antagonist,TMEM16A act,CHT PAM,CHT activ conf,HEK293 MP dye
CCOc1ccc(N(C)S(=O)(=O)c2ccc3[nH]cc(C(=O)NCC(OC)OC)c(=O)c3c2)cc1,i,i,-0.6,-3,i,i,21*,i
NC(N)=NC(=O)c1nc(Cl)c(N)nc1N,i,i,-0.3,-13,i,7.2*,18*,-41*
COc1ccccc1CN(C(=O)Cc1cccs1)C(C(=O)NC1CCCC1)c1ccncc1 (stereo unspecified),i,i,-1,14,i,i,0,i
Cc1cc(N2CCOCC2)n2cc(-c3ccc(F)cc3)nc2n1,i,i,0.27,-11,i,i,31*,-21*
COc1ccc(C(c2nnnn2CC2CCCO2)N2CCC(C(N)=O)CC2)cc1 (stereo unspecified),i,i,-0.93,-4,i,i,-1,i
CC(NC(=O)COC(=O)c1ccccc1SCC(=O)N1CCCC1)c1ccccc1 (stereo unspecified),i,i,0.22,x,i,i,x,x
O=C(CN1C(=O)S/C(=C\c2ccccc2Cl)C1=O)NCCCn1ccnc1,i,i,-1.8,0,i,i,x,x
COc1ccc(C(=O)CN2C(=O)COc3ccccc32)cc1,i,i,-0.08,-3,i,i,x,x
COc1ccc(S(=O)(=O)NCCC(=O)N2CCCN(C)CC2)cc1,x,x,x,x,i,x,x,x
COc1ccc(CC(=O)Nc2cccc(-c3csc(C)n3)c2)cc1,i,i,0.56,-10,i,i,x,x
CN(C)C=NCCn1c(N2CCOCC2)nc2c1c(=O)n(C)c(=O)n2C,i,i,-1.6,-5,i,14*,68*,-70*
COc1ccc2c(c1)c1c3n2CCN(C)C3=NCC1,i,i,0.85,-2,i,i,53*,-60*
Cc1ccc(S(=O)(=O)N(C)C)cc1NC(=S)NC(=O)C12CC3CC(CC(C3)C1)C2,i,i,0.45,-8,i,i,3,i
C/C(CCC(C)C)=N\Nc1cc(C)c2ccccc2n1,i,i,-1.7,-9,i,7.4*,52*,i
COc1ccc(OC)c(C(c2nnnn2Cc2ccccc2)N2CCN(C3CCCCC3)CC2)c1 (stereo unspecified),i,i,-0.8,12,i,i,10*,i
COc1ccc2[nH]c3c(NCc4ccco4)ncnc3c2c1,i,i,1.6,-8,x,i,x,x
CN(Cc1cccc(F)c1)C(=O)c1ccccc1Sc1ccccc1C#N,i,i,-3,13,i,7.2*,31*,i
CCc1ccc(NC(=O)CSc2nc3ccccc3c(=O)n2CCCN2CCC(C)CC2)cc1,i,i,-0.14,-7,i,i,17*,i
CCOc1ccc2nc(N3C(=O)/C(=C/c4ccc(Cl)cc4)NC3=S)sc2c1,x,x,2.5,-4,i,x,x,x
O=C(CNc1ccc(Br)cc1)Nc1cccc(S(=O)(=O)N2CCCC2)c1,x,x,x,x,i,x,x,x
O=C(NCCCN1CCN(CCCNC(=O)c2cccc(Cl)c2)CC1)c1cccc(Cl)c1,i,i,-0.01,4,i,i,28*,i
COc1ccc(NC(=O)c2cc([N+](=O)[O-])ccc2N2CCN(C)CC2)cc1,i,i,2.8,21,i,8.4*,52*,-64*
CC(C)N1CCC(N2CCN(Cc3cc(F)ccc3-n3cccn3)CC2CCO)CC1 (stereo unspecified),i,i,-2.2,6,i,i,73*,-55*
COc1ccc(-n2cc(CN3CCCC3)c(-c3cccc(F)c3)n2)cc1,i,i,0.15,5,i,i,x,x
COc1ccc(C)cc1Nc1c2c(nc3ccccc13)CCC2,i,i,-9.3*,8,i,6.8*,36*,-27*
SMILES,CHT inh,TMEM16A inh,Kir21 inh,GPR7 antagonist,TMEM16A act,CHT PAM,CHT activ conf,HEK293 MP dye
c1cncc(Nc2nc(-c3cccnc3)cs2)c1,i,i,0.23,-9,i,6.9*,43*,-45*
Cc1c2c(n3c(nc4ccccc43)c1C#N)N(CCN(C)C)CC2,i,i,-0.58,-1,i,7.1*,42*,-70*
COc1cccc(NC(=O)CN(C)S(=O)(=O)c2ccc3[nH]c(=O)oc3c2)c1,i,i,1.7,2,i,i,x,x
COc1ccc(C(=O)CSc2nnc(CC(=O)Nc3ccccc3OC)n2C)cc1,i,i,1.2,1,i,i,x,x
CNS(=O)(=O)c1cccc(C(=O)OCC(=O)Nc2ccc3ccccc3c2)c1,x,x,x,x,i,x,x,x
O=C(CN1C(=O)CCC1=O)Nc1nc(-c2nc3ccccc3s2)cs1,i,i,-0.53,-8,i,i,18*,i
CCN(CC(=O)NCc1ccc(F)cc1)C(=O)CCNS(=O)(=O)c1cccc(C)c1,x,x,x,x,i,x,x,x
CC(C)NC(=O)CSc1nc(Cc2ccccc2)nc2ccccc12,i,i,-2.4,-5,i,i,x,x
C[n+]1c2n(c3ccccc31)N=C(c1ccc(Br)cc1)CS2,i,i,0.08,-8,i,i,x,x
C[n+]1ccccc1/C=C/c1ccccc1Cl,i,i,0.5,-11,i,i,x,x
Nc1sc(-c2ccccc2)n[n+]1Cc1cccc2cccnc12,i,i,-7*,15,i,7.8*,12*,i
Cc1cc(C)cc(OCC(=O)N2CCN(c3ncccn3)CC2)c1,x,x,x,x,i,x,x,x
FC(F)(F)COc1cc(-c2nnc(SCc3ccccc3)n2Cc2ccco2)cc(OCC(F)(F)F)n1,i,i,1.7,-1,i,9.2*,24*,i
CCOc1ccc(NC(=O)c2cccc(NC(=O)c3ccccc3)c2)cc1,i,i,0.24,-13,i,i,x,x
CC1CCN(c2c(NCc3ccc(C(=O)N4CCc5ccccc54)cc3)c(=O)c2=O)CC1,i,i,-0.1,-1,i,i,x,x
